Data on 21 molecules can be found in ChEMBL document CHEMBL3988442, “University of Dundee, Small-Polar-MMV Screening Library” (2021).

This assay concerns the target AMP-activated protein kinase, AMPK (Homo sapiens) (UniProt P54646+O43741+P54619+Q9UGJ0+Q9Y478+Q13131+Q9UGI9). Put plainly: AMP-dependent Kinase enzyme assay. An in vitro enzyme assay that detects ADP turnover that is directly proportional to AMPK activity. This uses naive AMPK that is activated during the assay with MK-8722. Set-up: scale not given: direction of the effect not stated beside the values. In kind it is functional. The following applies: 30 µM.
Regarding `CCC(C(=O)NC1(COC)CCCC1)n1cccn1` (stereo unspecified), the Percent Effect was -12%. On to `Cc1nn(C)c2nc(N(Cc3nccs3)C3CC3)sc12`, for which the Percent Effect worked out at 1.18%.

`Cc1ccc(N2CCC(c3cc(Cc4ccccc4)n[nH]3)CC2)nn1`: the Percent Effect was 10.9%.

`CCNC(=O)C1CCN(Cc2ccccc2OCC(F)(F)F)CC1`: the Percent Effect is -3.27%. In the case of `NC(=O)C1CCN(CCCNC(=O)Nc2nccs2)CC1`, the Percent Effect came to 5.68%. As for `CN(C)S(=O)(=O)NCC1CCN(Cc2ccccc2F)CC1`, the Percent Effect is -2.6%.

For the molecule `COc1ccc(N2CCN(Cc3nc(CSC)no3)CC2=O)cc1`, the Percent Effect is 1.27%. As to `CN(CCNC(=O)Nc1cnn(C)c1)Cc1ccc(F)cc1`, the Percent Effect is 0.603%. Then `CCn1nc(C)c(NC(=O)CN(C)C(C)c2ccon2)c1C` (stereo unspecified), with -1.21%; and `COc1c(C2CCCN2CC(=O)N(C)Cc2ccco2)c(C)nn1C` (stereo unspecified), with 1.41%. Then `O=C(c1ccccc1)C1CCN(C(=O)CC2COCCN2)CC1` (stereo unspecified), with 1.36%. Then `COc1ccccc1C(NC(=O)CN(C)C(C)C)c1noc(C)n1` (stereo unspecified), with -4.19%. With `O=C(NCCS(=O)(=O)N1CCN(c2ncccn2)CC1)c1ccccc1`, the Percent Effect was -4.77%.

On to `CCc1ccc(CCC(=O)N2CCC(=O)Nc3cccnc32)cc1`, for which the Percent Effect came to 0.539%. With `CCc1ccsc1C(=O)NC(C#N)CC(C)C` (stereo unspecified), the Percent Effect was -7.05%. In the case of `Cc1ccc(CNC(=O)c2ccc(=O)n(C)n2)c(OC2CCCC2)c1`, the Percent Effect worked out at 12.3%.

For `COCc1nn(Cc2ccc(Br)s2)c(=O)o1`, the Percent Effect stood at 13.5%. Take `COc1cccnc1NC(=O)COC1CCCC1`: the Percent Effect amounted to 8.7%.

Regarding `CNC(=O)CCOC(=O)c1cccc(-n2cccn2)c1`, the Percent Effect stood at 7.17%. As to `FC(F)(F)c1cc(C2CCCN(Cc3ccncc3)C2)n[nH]1` (stereo unspecified), the Percent Effect was found to be 3.39%. Then `Cn1cc(S(=O)(=O)N(CC(F)(F)F)C2CC2)cc1C(N)=O`, with 1.54%.
